From PubChem BioAssay AID488899 (Broad Institute, 2010)
Where “and” joins values, the source holds several entries; their conditions need not be identical. Equal values may be shown once. Screen size: about 330,000 compounds; about 2,800 (0.85%) were called active. The full list was thinned out, with actives kept by preference. Unmarked numbers belong to inactive results.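 Rule for the calls: active = mean inhibition across replicates of 60% or more, whatever share of single replicates reaches that level; inconclusive = some that reach 60%, reason not given; inactive = mean inhibition across replicates below 60%.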

Assay: MITF transcriptional activity suppression – cell-based, SK-MEL-5, single point, luciferase, primary screen (AID 488899)
Conditions: SK-MEL-5 TRPM1 promoter luciferase, 24 h; at 12.5 µM; active compounds read high

Row | Structure (SMILES) | inhibition
1 | CCN1c2nc3c(C)cccn3c(=O)c2CC2(C(=O)N(C)C(=O)N(C)C2=O)C1C (stereo not given) | 0.643%
2 | N#Cc1ccc(Cn2cc(C(=O)c3ccco3)c3ccccc32)cc1 | 12.8%
3 | CC(C)c1c(CN(C)C(C)Cc2ccccc2)n(C)n(-c2ccccc2)c1=O (stereo not given) | 9.81%
4 | C[C@]12CC[C@H](O)C[C@H]1CC[C@@H]1C2CC[C@]2(C)[C@@H](C3=CC(=O)OC3)[C@@H](O)C[C@]12O (stereo not given in full) | 80.6% (active)
5 | Cc1nn(Cc2ccccc2Cl)c(Cl)c1C(=O)OC(C(=O)NC(N)=O)C(C)C (stereo not given) | -9.08%
6 | CC1CC=CCC12C(=O)NC(=S)NC2=O (stereo not given) | 6.98%
7 | Cc1cccc(NC(=O)N2CC3CC(C2)c2cccc(=O)n2C3)c1 (stereo not given) | -3.6%
8 | Cc1cc2ccccn2c1C(C[N+](=O)[O-])c1c(F)cccc1Cl (stereo not given) | 7.17%
9 | O=C(c1ccccc1)C(O)(CN1CCCCC1)c1ccccc1 (stereo not given) | 3.2%
10 | CCC(C)(O)C(=O)OC1C(=O)OC2CC3C(C)=CC(=O)C(O)C3(C)C3C4(O)OCC23C1C(C)C4O (stereo not given) | 72.8% (active)
11 | O=C(O)CCn1cc(C=C2C(=O)NC(=S)NC2=O)c(-c2cccc(Br)c2)n1 | 4.06%
12 | COC(=O)C1=C(c2ccc(-c3ccccc3)c(F)c2)C[C@@H]2CC[C@H]1N2C(=O)NCc1ccc(F)cc1 | -8.41%
13 | CC1=CC(=Cc2sc3ccccc3[n+]2C)C=C(C)O1 | 69.6% (active)
14 | COC(=O)C1=C(c2ccc3ccccc3c2)C[C@@H]2CC[C@H]1N2C(=O)NCCO | -9.09%
15 | C[C@]12CCC3C(CC[C@H]4C[C@@H](O)CC[C@]34C)C1CC[C@@H]2O (stereo not given in full) | 6.32%
16 | CN(C)C(=O)Oc1cc(OC(=O)N(C)C)cc(C(O)CNC(C)(C)C)c1 (stereo not given) | -3.47% and -8.18%
17 | Fc1ccc(C2N3CCCN23)cc1 (stereo not given) | 5.89%
18 | CC1=C2C(=O)C3C(CC=C4CC(OC5OC(O)C(O)C(O)C5CO)CCC43C)C2CCC12OC1CC(C)CNC1C2C (stereo not given) | 0.655%

Row | Structure (SMILES) | inhibition
19 | NCCc1c[nH]c2ccc(O)cc12 | 12.6%
20 | Cc1ccc(P(=S)(c2ccc(C)o2)N2CCOCC2)o1 | -0.096%
21 | CC1CNCCN1c1ccc(Cl)cc1 (stereo not given) | -17.8%
22 | CN(C)C(=O)NC(O)C(Cl)(Cl)Cl (stereo not given) | 8.39%
23 | COC(=O)C1=C(c2cccc(OCc3ccccc3)c2)C[C@@H]2CC[C@H]1N2C(=O)NCc1ccc(Br)cc1 | -1.21%
24 | COC1C(O)C(C)OC(OC2CCC3(C=O)C(CCC4C3CCC3(C)C(C5=CC(=O)OC5)CCC43O)C2)C1O (stereo not given) | 74.9% (active)
25 | CCOc1ccc(-c2cc(C)[n+](CCN(CC)CC)c(-c3ccc(OCC)cc3)c2)cc1 | 69.6% (active)
26 | CC(=O)OC1C2(CC3N4C(=O)C5(CO)SSC4(CC31O)C(=O)N5C)OC(C)C(C)(C)C2=O (stereo not given) | 112% (active)
27 | Cn1c(O)c(C=Nc2ccc3c(c2)CCC3)c(=O)n(C)c1=O | -24.2%
28 | CC12CN3CC(C)(CN(C1)C3c1cccs1)C2 (stereo not given) | -13%
29 | C[C@]12CCC3C(CC[C@H]4C[C@@H](O)CC[C@]34C)C1C[C@@H](O)[C@H]2O (stereo not given in full) | 2.08%
30 | CCCCCCCCCCCCn1ccc(=N)cc1 | 80.1% (active)
31 | CC1C(=O)OC2CCN3CC=C(COC(=O)C(C)(O)C1(C)O)C23 (stereo not given) | -1.22%
32 | CC(=O)N(C1=NCCCS1)c1ccccc1F | 6.66%
33 | c1ccc(CCN2CCC3(CC2)OCCO3)cc1 | 9.66%
34 | O=c1c2ccccc2nc(/C=C/c2ccc(F)cc2)n1-c1ccccc1O | -2.83%
35 | OCC#CC[N+]1(CC#Cc2ccccc2)CCCC1 | 2.94%
